# Active and inactive are the calls of the source.
# Experiments:
# [1] = test system: PRMT1 (protein arginine N-methyltransferase 1); test: small molecules binding arginine methyltransferase PRMT1 – biochemical, small-molecule microarray, 635 nm fluorescence, primary screen (AID 1088); conditions: higher = more signal;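 note: binding of Prmt1 protein to compounds spotted on small-molecule microarray slides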
# [2] = growth effects on S. cerevisiae YJM789 – YJM789 clinical isolate, OD600, 24 h, basal, primary screen (AID 1089); conditions: higher = more signal, called active from +8 up or from −8 down;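 note: growth of clinical yeast isolate S. cerevisiae YJM 789 seeded 1000 cells per well; test concentration not given here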
# [3] = S. pombe growth modifiers, basal conditions – strain 972, OD600, 24 h, no modulator, primary screen (AID 1090);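 note: basal condition with compound alone and no growth modifier present; test concentration not given here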; conditions: S. pombe 972 growth, higher = more signal, called active from +8 up or from −8 down
# [4] = budding yeast growth modifiers under rapamycin – strain BY4716, OD600, 96 h, primary screen (AID 1091); note: test concentration not given here; conditions: S. cerevisiae BY4716 + rapamycin, higher = more signal, called active from +8 up or from −8 down
# [5] = target: Torsin-1A-interacting protein 2 (Homo sapiens) (UniProt Q8NFQ8); test: small molecules binding lysate-expressed LULL1 – cell lysate, human LULL1 lysate, 635/667 nm fluorescence, primary screen (AID 1092); conditions: small-molecule microarray, hLULL1 lysate binding, 635 nm fluorescence; higher = more signal;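 note: probe is lysate of COS7 cells overexpressing human LULL1; score merges per-feature 667 nm fluorescence with signal-to-noise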
# Chain of Torsin-1A-interacting protein 2 (Homo sapiens) (Q8NFQ8 whole entry, looked up): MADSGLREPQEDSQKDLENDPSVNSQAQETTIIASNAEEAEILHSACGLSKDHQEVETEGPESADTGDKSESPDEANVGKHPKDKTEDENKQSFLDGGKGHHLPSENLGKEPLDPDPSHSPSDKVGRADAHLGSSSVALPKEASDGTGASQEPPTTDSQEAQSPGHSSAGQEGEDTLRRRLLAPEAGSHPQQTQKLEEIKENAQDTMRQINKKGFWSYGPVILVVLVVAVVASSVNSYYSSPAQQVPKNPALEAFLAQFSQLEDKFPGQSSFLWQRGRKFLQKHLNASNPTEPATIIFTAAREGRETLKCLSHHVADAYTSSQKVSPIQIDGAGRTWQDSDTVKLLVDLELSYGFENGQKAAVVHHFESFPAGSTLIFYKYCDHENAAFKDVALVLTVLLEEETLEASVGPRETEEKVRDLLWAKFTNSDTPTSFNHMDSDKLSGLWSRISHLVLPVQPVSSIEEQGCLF
# [6] = optical density change of DRC41 E. coli – strain DRC41, OD650, 24 h, E. coli filamentation project, primary screen (AID 1093);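 note: MC1000 strain lacking acrAB efflux and sulA so SOS filamentation is blocked; test concentration not given here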; conditions: E. coli DRC41 growth, higher = more signal, called active from +8 up or from −8 down
# [7] = probe aLefty2 binding to arrayed compounds – biochemical, biotinylated probe, 635/667 nm fluorescence, primary screen (AID 1094); conditions: small-molecule microarray, higher = more signal;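 note: score merges spot fluorescence near 667 nm with spot signal-to-noise ratio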
# [8] = test system: Noggin (protein binding on small-molecule microarray); test: small molecules binding Noggin protein – biochemical, 635/667 nm fluorescence, primary screen (AID 1095); conditions: 635 nm fluorescence, higher = more signal;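 note: score merges 667 nm feature fluorescence with signal to noise over triplicate slides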
# [9] = target: Neurogenic locus notch homolog protein 3 (Homo sapiens) (UniProt Q9UM47); test: small molecules binding NOTCH3 protein – biochemical, 635/667 nm fluorescence, primary screen (AID 1096); conditions: small-molecule microarray, 635 nm fluorescence, higher = more signal
# Chain of Neurogenic locus notch homolog protein 3 (Homo sapiens) (Q9UM47 whole entry, looked up): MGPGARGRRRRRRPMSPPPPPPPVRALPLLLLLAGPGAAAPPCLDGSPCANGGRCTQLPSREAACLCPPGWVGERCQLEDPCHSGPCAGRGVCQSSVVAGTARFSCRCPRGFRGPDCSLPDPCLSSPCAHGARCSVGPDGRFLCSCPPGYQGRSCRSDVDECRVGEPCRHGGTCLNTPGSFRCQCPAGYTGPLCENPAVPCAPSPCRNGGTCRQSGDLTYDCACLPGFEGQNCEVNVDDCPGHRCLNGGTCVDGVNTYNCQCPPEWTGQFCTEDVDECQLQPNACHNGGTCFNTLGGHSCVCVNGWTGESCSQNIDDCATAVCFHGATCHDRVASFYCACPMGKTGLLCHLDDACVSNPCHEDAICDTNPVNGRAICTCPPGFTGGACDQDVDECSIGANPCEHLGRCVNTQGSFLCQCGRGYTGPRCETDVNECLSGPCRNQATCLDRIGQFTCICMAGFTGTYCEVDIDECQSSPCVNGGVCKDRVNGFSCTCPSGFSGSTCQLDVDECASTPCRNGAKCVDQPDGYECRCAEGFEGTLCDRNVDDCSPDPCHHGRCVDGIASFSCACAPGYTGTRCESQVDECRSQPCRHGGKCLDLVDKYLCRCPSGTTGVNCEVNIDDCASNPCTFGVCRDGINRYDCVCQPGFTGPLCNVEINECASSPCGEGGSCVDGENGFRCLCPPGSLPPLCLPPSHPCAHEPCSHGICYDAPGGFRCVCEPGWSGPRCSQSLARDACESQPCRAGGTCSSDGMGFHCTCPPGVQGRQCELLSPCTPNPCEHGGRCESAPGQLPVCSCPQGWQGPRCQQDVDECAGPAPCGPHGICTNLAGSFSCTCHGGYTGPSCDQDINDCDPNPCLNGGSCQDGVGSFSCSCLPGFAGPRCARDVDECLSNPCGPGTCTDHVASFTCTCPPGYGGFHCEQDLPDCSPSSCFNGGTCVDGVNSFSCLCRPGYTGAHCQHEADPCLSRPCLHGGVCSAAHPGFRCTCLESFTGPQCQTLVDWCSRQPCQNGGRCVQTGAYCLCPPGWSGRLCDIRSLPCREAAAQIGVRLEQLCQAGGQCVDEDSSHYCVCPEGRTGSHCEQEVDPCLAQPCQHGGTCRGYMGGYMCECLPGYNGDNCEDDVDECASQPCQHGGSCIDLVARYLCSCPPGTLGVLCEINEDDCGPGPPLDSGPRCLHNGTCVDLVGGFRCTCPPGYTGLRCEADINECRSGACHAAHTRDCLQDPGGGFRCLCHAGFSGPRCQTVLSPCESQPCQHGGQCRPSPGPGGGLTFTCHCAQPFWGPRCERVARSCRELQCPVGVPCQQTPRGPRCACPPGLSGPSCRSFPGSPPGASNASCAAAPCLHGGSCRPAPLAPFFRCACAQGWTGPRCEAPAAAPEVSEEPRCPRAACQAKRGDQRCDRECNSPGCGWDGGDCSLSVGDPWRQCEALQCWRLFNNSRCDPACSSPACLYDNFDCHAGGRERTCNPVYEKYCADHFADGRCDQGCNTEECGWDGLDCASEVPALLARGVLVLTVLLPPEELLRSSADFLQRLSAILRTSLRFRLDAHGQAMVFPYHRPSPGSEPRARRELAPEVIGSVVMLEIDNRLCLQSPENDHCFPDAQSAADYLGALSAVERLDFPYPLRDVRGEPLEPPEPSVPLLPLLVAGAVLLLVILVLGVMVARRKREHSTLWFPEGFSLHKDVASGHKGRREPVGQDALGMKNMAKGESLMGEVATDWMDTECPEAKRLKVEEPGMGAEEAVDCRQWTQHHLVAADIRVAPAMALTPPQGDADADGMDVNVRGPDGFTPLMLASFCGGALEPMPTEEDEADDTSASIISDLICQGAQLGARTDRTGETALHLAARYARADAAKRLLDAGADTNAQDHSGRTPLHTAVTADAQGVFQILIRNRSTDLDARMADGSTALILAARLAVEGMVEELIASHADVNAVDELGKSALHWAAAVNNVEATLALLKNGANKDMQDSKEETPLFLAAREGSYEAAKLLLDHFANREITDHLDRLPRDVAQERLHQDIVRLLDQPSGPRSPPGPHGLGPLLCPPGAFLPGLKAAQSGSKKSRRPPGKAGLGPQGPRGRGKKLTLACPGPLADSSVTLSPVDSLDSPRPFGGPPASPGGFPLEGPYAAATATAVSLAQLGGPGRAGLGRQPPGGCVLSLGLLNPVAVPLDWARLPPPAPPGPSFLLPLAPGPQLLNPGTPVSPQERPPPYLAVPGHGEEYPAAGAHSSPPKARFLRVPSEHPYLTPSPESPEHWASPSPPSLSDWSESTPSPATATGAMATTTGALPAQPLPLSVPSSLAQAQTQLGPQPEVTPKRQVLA
# [10] = probe aEGFR binding to arrayed compounds – biochemical, biotinylated probe, 635/667 nm fluorescence, primary screen (AID 1097); conditions: small-molecule microarray, higher = more signal;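 note: probe is a biotinylated anti-EGFR antibody binding compounds printed on slides; score combines fluorescence near 667 nm and signal to noise of each spot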
# [11] = test system: Plasmodium falciparum Sir2 (PF13_0152, Sir2A); test: Plasmodium falciparum Sir2A binding compounds – biochemical, small-molecule microarray, 635 nm fluorescence, primary screen (AID 1098); conditions: fluorescence 635 nm, higher = more signal;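 note: score merges spot fluorescence intensity with its signal-to-noise ratio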
# [12] = probe aDKK1 binding to arrayed compounds – biochemical, biotinylated probe, 635/667 nm fluorescence, primary screen (AID 1099); conditions: small-molecule microarray, higher = more signal;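 note: score merges 667nm spot fluorescence with signal to noise across triplicate slides; reference of the scale not given here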
# [13] = probe aCHRDL2 binding to arrayed compounds – biochemical, biotinylated probe, 635/667 nm fluorescence, primary screen (AID 1100); conditions: small-molecule microarray, higher = more signal
# [14] = change in splice reporter luminescence, either direction, cell-based, HEK293, spliceosome inhibition project, primary screen (AID 1101); conditions: HEK293 splicing luciferase reporter, 24 h, higher = more signal, called active from +8 up or from −8 down;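 note: HEK293 cells carrying a splicing-competent luciferase reporter gene; test concentration not given here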
# [15] = target: Fibroblast growth factor 10 (Homo sapiens) (UniProt O15520); test: compounds binding fibroblast growth factor 10 – biochemical, small-molecule microarray, 635 nm fluorescence, primary screen (AID 1102); conditions: FGF10 binding, fluorescence 635 nm, higher = more signal
# Chain of Fibroblast growth factor 10 (Homo sapiens) (O15520 whole entry, looked up): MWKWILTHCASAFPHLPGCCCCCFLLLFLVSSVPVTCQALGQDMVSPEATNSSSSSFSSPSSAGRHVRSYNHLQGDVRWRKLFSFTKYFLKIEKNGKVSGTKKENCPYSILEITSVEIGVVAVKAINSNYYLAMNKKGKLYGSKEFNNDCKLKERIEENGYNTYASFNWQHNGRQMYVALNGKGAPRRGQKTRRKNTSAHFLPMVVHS
# [16] = test system: glycogen synthase kinase-3 (GSK3A per assay name; protocol says GSK3B); test: compounds binding glycogen synthase kinase-3 – biochemical, small-molecule microarray, 635 nm fluorescence, GSK3A, primary screen (AID 1103); conditions: fluorescence 635 nm, higher = more signal; note: the record names both GSK3A and GSK3B
# [17] = target: Epidermal growth factor receptor (Homo sapiens) (UniProt P00533); test: compounds binding epidermal growth factor receptor – biochemical, small-molecule microarray, 635 nm fluorescence, primary screen (AID 1104); conditions: EGFR binding, higher = more signal;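 note: score merges 667 nm emission intensity with spot signal to noise over triplicate slides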
# Chain of Epidermal growth factor receptor (Homo sapiens) (P00533 whole entry, looked up): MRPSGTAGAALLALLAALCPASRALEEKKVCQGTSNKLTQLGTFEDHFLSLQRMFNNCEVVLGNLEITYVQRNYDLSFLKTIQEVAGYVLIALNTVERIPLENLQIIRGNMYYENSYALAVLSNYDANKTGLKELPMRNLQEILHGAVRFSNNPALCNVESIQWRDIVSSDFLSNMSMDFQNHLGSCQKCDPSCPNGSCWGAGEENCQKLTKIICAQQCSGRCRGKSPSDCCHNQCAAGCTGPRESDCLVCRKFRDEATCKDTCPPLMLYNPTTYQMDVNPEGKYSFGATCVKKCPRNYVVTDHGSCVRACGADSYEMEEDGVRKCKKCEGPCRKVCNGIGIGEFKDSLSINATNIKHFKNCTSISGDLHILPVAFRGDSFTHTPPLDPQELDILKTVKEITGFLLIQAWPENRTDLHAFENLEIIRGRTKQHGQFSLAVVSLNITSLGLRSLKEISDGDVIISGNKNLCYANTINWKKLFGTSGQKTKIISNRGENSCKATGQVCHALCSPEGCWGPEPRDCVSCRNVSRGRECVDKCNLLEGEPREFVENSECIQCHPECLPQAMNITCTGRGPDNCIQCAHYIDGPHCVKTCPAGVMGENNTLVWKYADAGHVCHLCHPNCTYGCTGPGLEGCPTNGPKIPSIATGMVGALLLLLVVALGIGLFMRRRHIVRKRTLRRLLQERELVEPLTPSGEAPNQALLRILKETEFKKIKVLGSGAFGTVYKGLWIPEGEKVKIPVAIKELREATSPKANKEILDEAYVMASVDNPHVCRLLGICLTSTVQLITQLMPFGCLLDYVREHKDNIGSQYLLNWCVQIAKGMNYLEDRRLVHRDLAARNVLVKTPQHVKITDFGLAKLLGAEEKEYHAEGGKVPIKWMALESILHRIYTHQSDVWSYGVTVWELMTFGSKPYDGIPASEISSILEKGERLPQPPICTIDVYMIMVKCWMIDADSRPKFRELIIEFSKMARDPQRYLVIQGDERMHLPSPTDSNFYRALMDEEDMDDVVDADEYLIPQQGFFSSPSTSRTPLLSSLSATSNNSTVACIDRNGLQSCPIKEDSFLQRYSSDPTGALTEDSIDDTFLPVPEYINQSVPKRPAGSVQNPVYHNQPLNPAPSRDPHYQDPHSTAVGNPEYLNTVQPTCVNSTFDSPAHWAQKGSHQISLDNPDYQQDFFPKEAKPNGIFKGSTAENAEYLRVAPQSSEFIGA
# [18] = target: Follistatin-related protein 3 (Homo sapiens) (UniProt O95633); test: compounds binding follistatin-related protein 3 – biochemical, small-molecule microarray, 635 nm fluorescence, primary screen (AID 1105); conditions: FSTL3 binding, higher = more signal;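 note: score merges emission near 667 nm and signal to noise per printed spot across three slides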
# Chain of Follistatin-related protein 3 (Homo sapiens) (O95633 whole entry, looked up): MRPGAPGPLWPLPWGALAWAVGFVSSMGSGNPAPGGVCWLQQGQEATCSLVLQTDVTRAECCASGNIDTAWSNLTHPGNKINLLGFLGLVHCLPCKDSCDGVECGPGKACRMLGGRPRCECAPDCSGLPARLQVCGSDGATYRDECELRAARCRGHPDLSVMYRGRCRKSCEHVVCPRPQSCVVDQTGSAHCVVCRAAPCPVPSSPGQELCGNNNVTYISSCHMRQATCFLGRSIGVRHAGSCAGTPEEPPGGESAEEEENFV
# [19] = target: Dickkopf-related protein 1 (Homo sapiens) (UniProt O94907); test: small molecules binding DKK1 protein – biochemical, small-molecule microarray, 635 nm fluorescence scan, primary screen (AID 1106); conditions: higher = more signal;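 note: score merges emission near 667 nm with signal to noise over three replicate slides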
# Chain of Dickkopf-related protein 1 (Homo sapiens) (O94907 whole entry, looked up): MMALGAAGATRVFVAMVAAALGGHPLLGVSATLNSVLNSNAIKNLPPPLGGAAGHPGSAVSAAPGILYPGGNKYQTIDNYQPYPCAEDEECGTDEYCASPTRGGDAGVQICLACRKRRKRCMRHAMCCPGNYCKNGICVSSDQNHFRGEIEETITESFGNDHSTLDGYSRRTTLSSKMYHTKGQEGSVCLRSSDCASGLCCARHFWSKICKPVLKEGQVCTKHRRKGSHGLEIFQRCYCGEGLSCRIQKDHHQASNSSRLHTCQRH
# [20] = test system: Inhibin beta A chain (activin A); test: small molecules binding activin A – biochemical, small-molecule microarray, 635 nm fluorescence scan, primary screen (AID 1107); conditions: INHBA, higher = more signal;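 note: mouse activin A protein probed at 4.33 µg/mL on printed slides; score merges bound-protein fluorescence near 667 nm with spot signal-to-noise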
SMILES,composite z-score [1],z-score [2],z-score [3],z-score [4],composite z-score [5],z-score [6],composite z-score [7],composite z-score [8],composite z-score [9],composite z-score [10],composite z-score [11],composite z-score [12],composite z-score [13],z-score [14],composite z-score [15],composite z-score [16],composite z-score [17],composite z-score [18],composite z-score [19],composite z-score [20]
C=CC[C@@H]1C=C[C@H](ON=C(C)CCC(=O)OC[C@H]2O[C@H](C#Cc3ccccc3)C=C[C@@H]2Oc2ccc(C)cc2)[C@@H](CO)O1,1.54,1.28 (inactive),0.275 (inactive),1.06 (inactive),2.2,0.943 (inactive),-0.116,0.615,1.12,0.109,1.19,-0.0927,-0.515,-0.439 (inactive),1.16,1.01,0.298,1.04,0.606,-0.117
CC(C)CON=C1C[C@@H](O)[C@@H](O)[C@@H]2[C@@H]3C(=O)N(C(C)(C)C)C(=O)[C@@H]3CC[C@H]12,0.829,-0.318 (inactive),0.674 (inactive),0.0851 (inactive),1.96,0.573 (inactive),0.0577,-0.316,-0.562,-0.0966,0.801,0.454,0.562,0.886 (inactive),-0.294,-0.516,-0.205,-0.743,-0.82,-0.576
COC(=O)[C@H](C)NC(=O)CCC1CC(OC(=O)NCc2ccc3c(c2)OCO3)CC2(CCCC(COC(=O)NCc3cccc(C(F)(F)F)c3)O2)O1 (stereo not given in full),1.42,-1.04 (inactive),0.0536 (inactive),0.253 (inactive),1.65,-0.15 (inactive),-0.0096,0.186,0.524,-0.0644,1.02,0.114,-0.289,0.562 (inactive),0.818,0.622,0.223,1.14,0.235,-0.0499
CCOC(=O)[C@H](CC(C)C)NC(=O)CCC1CC(OC(=O)NCCc2ccc(F)cc2)CC2(CCCC(COC(=O)NCC(c3ccccc3)c3ccccc3)O2)O1 (stereo not given in full),1.41,-0.297 (inactive),0.427 (inactive),-1.3 (inactive),2.59,-0.198 (inactive),-0.105,0.569,0.499,-0.127,1.1,0.096,-0.437,0.0587 (inactive),0.588,0.873,0.319,0.824,0.697,-0.0427
CC(C)(C)N1C(=O)[C@H]2[C@H]3[C@H](O)[C@H](O)CC(=O)[C@H]3CC[C@H]2C1=O,0.729,0.445 (inactive),-0.109 (inactive),0.85 (inactive),0.46,-0.29 (inactive),-0.211,0.344,0.611,-0.0333,0.0159,-0.282,-0.674,-0.432 (inactive),0.287,0.694,0.456,0.426,0.624,-0.167
CCOC(=O)[C@H](CC(C)C)NC(=O)CCC1CC(OC(=O)NCc2cccc3ccccc23)CC2(CCCC(COC(=O)NCCC(C)C)O2)O1 (stereo not given in full),0.554,-3.9 (inactive),-2.7 (inactive),-1.89 (inactive),0.691,-0.77 (inactive),-0.221,0.543,0.144,0.0031,1.49,-0.203,-0.196,-2.95 (inactive),0.335,-0.229,0.59,0.728,0.418,0.203
C[C@H]1CC[C@H]2C(=O)OC(CO)CN2[C@@H]1c1ccc(Br)cc1 (stereo not given in full),0.14,-0.276 (inactive),-0.315 (inactive),0.603 (inactive),-0.467,0.458 (inactive),-0.236,0.0982,-0.0249,-0.145,-0.273,-0.28,-0.0574,-0.522 (inactive),0.0323,-0.536,0.242,-0.34,-0.241,0.757
Cc1ccc(S(=O)(=O)N[C@H]2COC(=O)CC=C[C@H](C)[C@@H](NS(=O)(=O)c3ccc(C)cc3)COC(=O)CC=C[C@@H]2C)cc1,0.405,-0.293 (inactive),0.518 (inactive),0.0667 (inactive),0.247,0.0401 (inactive),-0.126,0.601,0.321,-0.068,-0.0784,-0.217,-0.588,0.647 (inactive),0.925,0.607,0.364,0.577,0.486,-0.136
COC(=O)CC=C[C@@H](C)[C@@H](C=NO[C@H](C)c1cn([C@H](CO)Cc2ccccc2)nn1)NS(=O)(=O)c1ccc(C)cc1,0.915,-0.798 (inactive),0.359 (inactive),-0.824 (inactive),0.786,-0.297 (inactive),-0.0407,0.857,-0.0329,0.168,0.182,0.0644,-0.0281,0.0956 (inactive),0.532,0.0796,0.264,0.226,0.0568,-0.119
CC(C)=CCCC(C)=CCON=C1C[C@@H](O)[C@@H](O)[C@@H]2[C@@H]3C(=O)N(C4CCCCC4)C(=O)[C@@H]3CC[C@@H]12,0.614,-0.671 (inactive),-2.8 (inactive),-0.513 (inactive),-0.687,-0.257 (inactive),-0.15,0.615,-0.407,-0.0956,0.511,-0.355,-0.858,0.956 (inactive),0.368,-0.345,0.859,0.502,0.996,1.04
